# Tg IFNy HTS: inhibitors of Toxoplasma gondii growth with IFN-gamma | Toxoplasma gondii growth in IFN-gamma-treated host cells; hits give low values | activity change, negative = inhibition, % (test concentration not listed) | 69,000 tested, 3.8% active; in the data active = activity change below about -70%, passing the limit was not always enough;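 also: host cells are HeLa cells infected with Toxoplasma gondii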
# Active calls of the source: *; ! = not active in a repeat. This is one part of a sample in which hits are shown more often than they occur.
SMILES,Tg IFNy HTS
O=C(Cn1c(=O)cc(C(=O)N2CCc3ccccc3C2)c2ccccc21)Nc1ccc(F)cc1,3
CC(C)N1c2ccccc2[C@H]2CN(S(=O)(=O)C3CC3)CC[C@@H]21,19
CSc1scc(-c2ccc(Cl)cc2)c1C#N,-91*
Cc1cc(-c2cnc(N3CCCC3)nc2C2CCN(C(=O)c3n[nH]c4c3CCC4)CC2)on1,-82*
O=C(C[C@@H]1CC[C@@H](NC(=O)CN2CCOCC2)[C@@H](CO)O1)NC1CCC1,-38
COc1ccc(-c2ccccc2[C@@H]2[C@@H](C#N)N(C(=O)c3cccnc3)[C@@H]2CO)cc1,-11
Cc1ccc(C)c(NC(=O)CN2CCC3(CC2)N=C(c2ccc(F)cc2)C(=O)N3)c1,9
O=C(NCc1ccccn1)[C@@H]1C[C@@H]2CCN(c3ncc(F)cn3)C[C@@H]2O1,-3
CCN(C)C(=O)c1cnc(-c2noc3cc(N4CCCCC4)ccc23)s1,-44
OC1(c2ccc(Cl)c(C(F)(F)F)c2)CCN(CCCC(c2ccc(F)cc2)c2ccc(F)cc2)CC1,-85*!
CCOc1ccc(C(=O)NC2CCN(S(=O)(=O)c3ccccc3)CC2)cc1,-84*
CC(C)(C)C(=O)Nc1cc(C(F)(F)F)ccc1N1CCC(C(F)(F)F)CC1,-97*
Cc1ccc(S(=O)(=O)NCc2nc(-c3cccc(Cl)c3)oc2C)cc1C,-24
O=C(Sc1ccc(Cl)cc1)c1cnn(-c2ccc(Cl)cc2)c1C(F)(F)F,-95*
CCN1C(=O)CCCC12CCCN(c1cc(OC)ncn1)C2 (configuration not stated),47
CO[C@@H]1CCN(C(=O)NCc2cccc(F)c2)[C@H]1Cc1cccnc1,6
O=C(O)C(Cc1ccc(F)cc1)c1ccccc1 (configuration not stated),-10
CCOC(=O)N1CCC2(CC1)N=C(c1cc(Cl)ccc1O)CC(c1ccccc1O)N2 (configuration not stated),-63
Cc1ccc(Sc2ncnc3ccsc23)cc1,46
Cn1ncc(-c2nc(-c3ccc(Cl)cc3)cs2)c1N,-83*
O=C(NCCc1csc(-c2ccc(F)cc2)n1)C12CC3CC(CC(C3)C1)C2,-11
COc1ccc(CNc2nc(-c3ccc(OC)cc3)nc3ccccc23)cc1,-42
O=C(N[C@H]1C=C[C@H](CC(=O)N2CCC(Cc3ccccc3)CC2)O[C@@H]1CO)c1cnccn1,-23
Cc1ccc(-c2nc(Cn3c(=O)c4c(C)cc(C)nc4n(C)c3=O)c(C)o2)cc1,-6
COC(=O)C1=C(C)NC(C)=C(C(=O)NCCCN2CCC(c3ccccc3)(c3ccccc3)CC2)C1c1ccc([N+](=O)[O-])cc1 (configuration not stated),-76*
SMILES,Tg IFNy HTS
CCn1nccc1C(=O)Nc1ccc2c(c1)CCC(=O)N2C,26
O=C(CN1C(=O)CCc2cc(S(=O)(=O)N3CCCC3)ccc21)N1CC=C(c2ccccc2)CC1,-7
CC1CCN(S(=O)(=O)c2ccc3c(c2)CCC(=O)N3CC(=O)Nc2ccc(F)c(F)c2)CC1,-13
Cc1cc(C)c(NC(=O)c2nc(Nc3ccccc3)c3ccccc3n2)c(C)c1,-78*
Cc1cccc(C(=O)Nc2c(C(=O)NCc3cccnc3)[nH]c3ccccc23)c1,-35
COc1ccc(-c2coc3cc(O)cc(O)c3c2=O)cc1,173
CC(Cn1cccn1)NC(=O)CCc1nc(-c2ccccc2F)no1 (configuration not stated),-5
Cc1ccc(NC(=O)N2CCC(c3nc(C(=O)N(C)C)c(C)o3)CC2)cc1Cl,-50
COc1ccccc1OCC(=O)N1CCC[C@]2(C[C@H](OC)CO2)C1,3
COc1ccc(-c2cc3c(=O)n(Cc4nc(-c5ccc(C)cc5)oc4C)ccn3n2)cc1,-49
CO[C@@H]1CN(C)C(=O)c2cc(NC(=O)c3ccc(Oc4ccccc4)cc3)ccc2OC[C@@H](C)NC[C@@H]1C,-115*
O=C(NCCc1csc(-c2cccc(F)c2)n1)c1c(F)cccc1F,-31
O=C(CCN1CCCCC1)N[C@H]1CC[C@@H](CC(=O)N2CCC(Cc3ccccc3)CC2)O[C@@H]1CO,-39
O=C(NC1CCC1)[C@H]1C[C@@H]2CN(C(=O)Nc3ccccc3)C[C@H]1O2,-4
c1ccc(-c2ccc3c(C4CCCN4Cc4ccncc4)nnn3c2)cc1 (configuration not stated),61
COC(C)(C)CC(C)NCc1nncn1C1CCCCC1 (configuration not stated),2
COC(=O)[C@H](Cc1ccccc1)NC(=O)[C@@H](N)CC(=O)O,16
Cn1cc(C[C@@H]2[C@H](N3CCOCC3)CCN2c2ncc(F)cn2)cn1,27
COCC(=O)Nc1ccccc1-c1cccc(CN2CCOCC2)c1,3
CN(CCCSc1ccccc1)Cc1ccc(C(F)(F)F)nc1,4
Cc1oc(-c2ccc(NC(=O)c3c(F)cccc3Cl)cc2)nc1Cn1cccn1,65
Cc1ncc(Sc2ccc(Cl)cc2)c(-c2ccc(Cl)cc2)n1,22
CCn1c(=O)c(C(=O)Nc2cccc(C)c2C)c(O)c2ccccc21,126
O=C(NCCc1csc(-c2cccc(F)c2)n1)C(=O)Nc1ccccc1,-34
COCCn1c(C(=O)N2CCN(C(C)C)CC2)cc2c1c1ccccc1n2C,-56
SMILES,Tg IFNy HTS
CCCCc1ncc(C2=NS(=O)(=O)c3ccccc3N2)[nH]1,43
Cc1nc2nnc3ccc(C(=O)N(C)Cc4ccccn4)cc3c2n1Cc1ccccc1,-109*
CS(=O)c1ccc(-c2nc(-c3ccc(F)cc3)c(-c3ccncc3)[nH]2)cc1 (configuration not stated),-90*
CN1/C(=c2/sc(=C3C(=O)NC(=S)NC3=O)n(C)c2=O)Sc2ccccc21,-5
CCCC[C@@H](CC)COC(=O)/C=C/c1ccc(OC)cc1,-2
C=CCN(Cc1ccc(F)cc1)C(=O)c1c(C)nn(CC)c1C,10
Cc1cc(C)c(S(=O)(=O)NCCCn2ccnc2)c(C)c1,-36
c1ccc(Nc2nc(-c3ccccc3)c(-c3ccccc3)s2)cc1,-105*
O=C(NCCCN1CCCCC1)c1csc(-c2ccc(N3CCCC3)nc2)n1,16
COCCCNC(=O)c1nc(-c2ccc(Cl)cc2)n2c1CCCCC2,-50
CC[C@H](C)[C@H]1O[C@]2(CC[C@@H]1C)C[C@@H]1C[C@@H](C/C=C(\C)[C@@H](O[C@H]3C[C@H](OC)[C@@H](O[C@H]4C[C@H](OC)[C@@H](O)[C@H](C)O4)[C@H](C)O3)[C@@H](C)/C=C/C=C3\CO[C@@H]4[C@H](O)C(C)=C[C@@H](C(=O)O1)[C@]34O)O2,-87*!
CSc1sc(-c2nc(C)cs2)c(C)c1-c1ccn[nH]1,-86*
O=C(Nc1ccccc1)C1CN(C(=O)NCc2ccccc2)CC12CCOCC2 (configuration not stated),-10
COc1cccc(NC(=O)Nc2ccc3c(c2)C(=O)N(C)C[C@@H](OC)[C@@H](C)CN[C@@H](C)CO3)c1,-67
CCCN1C(=O)CCc2cc(NC(=O)c3ccc(CC)cc3)ccc21,-59
O=C(O)C1CCCCC1C(=O)NCCc1csc(-c2ccccc2)n1 (configuration not stated),147
CN(C)CCN1C2(CCN(Cc3nccs3)C2)c2ccccc2S1(=O)=O (configuration not stated),0
Cc1cnc(C(=O)N2CCC3(C2)CN(c2cnn(C)c2)C(=O)CN3C)cn1 (configuration not stated),2
CN1CCN(c2ncccn2)CC1c1nnc2ccc(C(=O)Nc3ccccc3F)cn12 (configuration not stated),-61
CS(=O)(=O)NC[C@@H]1OC[C@@H]2CCN(C(=O)c3ccnnc3)C[C@@H]21,30
CN1CCN(CCOc2cc(OC3CCOCC3)c3c(Nc4c(Cl)ccc5c4OCO5)ncnc3c2)CC1,16
Cc1ccc(NC(=O)c2c(O)c3cccnc3n(-c3ccc(F)cc3)c2=O)cc1F,89
O=c1ncn(Cc2ccccn2)cc1-c1ccccc1,44
CC(C)(C)N1CC(C(=O)NCCOc2ccc(-c3ccccc3)cc2)CC1=O (configuration not stated),-35
COc1ccc(S(=O)(=O)N2CCC(c3nc(C(=O)N(C)C)c(C)o3)CC2)cc1,-5

# From PubChem BioAssay
